Unmarked numbers belong to inactive results. Active and inactive are the calls of the source. Calls follow the shape of the dose curve; as a rule, active = well fitted curve in the direction sought with a large enough effect in the repeat runs; inconclusive = weak or mixed curves; inactive = flat fitted curve, though single readings scatter. Non-standard residues stand in square brackets, D forms with d. Residues, ends and D or L forms follow the SMILES beside them. *: point of attachment. Sta = CC(C)C[C@H](N)[C@@H](O)CC(=O)O; Isovaleryl = CC(C)CC(=O)*
Assay: qHTS assay to test for compound auto fluorescence at 460 nm (blue) in HEK293 cell free culture (AID 720681)
Settings: cell-free medium, autofluorescence 405/460 nm (blue); series mostly up to 91.3 µM
Text: U.S. Tox21 Program National Center for Advancing Translational Sciences [NCATS] NIH Chemical Genomics Center [NCGC] U.S. Environmental Protection Agency [EPA] National Institutes of Environmental Health Sciences [NIEHS] National Toxicology Program [NTP] U.S. Food and Drug Administration [FDA] Tox21 Assay Overview: Compound auto fluorescence often interferes with screening of the compound library against various biological targets and signaling pathways. Some of these compounds may have fluorophoric properties. Such properties may interfere with the assay outputs resulting in false positives and/or negatives. To decrease such complications and ensure the compound activities are relevant in terms of biological response, the Tox21 10K compound library was screened for auto fluorescence. From the fluorophores used as reporter signals in our screening assays, the auto fluorescence equivalencies of compounds against three fluorophores have been evaluated: Triamterene, Fluorescein and Rose Bengal sodium for blue, green and red fluorescence, respectively. The fluorescence intensities were measured using Excitation/Emission wavelengths at 405/460nm, 485/535nm and 540/590nm for blue, green and red labels, respectively. This assay includes the blue fluorescence data.
Tox21 Assay Protocol Summary: 5 uL of culture medium (DMEM containing 10% FBS) per well was dispensed into black wall/clear bottom 1536-well plates using a Multidrop Combi Dispenser (ThermoFisher Scientific, Waltham, MA). After 23 nL compound or DMSO vehicle was transferred into assay plate by a pintool work station (Kalypsys, San Diego, CA), fluorescence intensities in the assay plates were measured by an Envision (PerkinElmer, Shelton, CT) plate reader using three labels for measuring blue, green and red fluorescence at […] 460, 535 and 590nm respectively.
With `CC[C@@]1(c2ccccc2)NC(=O)N(C)C1=O` the outcome was “inactive”.
In the case of `C/C=C/C(=O)CCCC`, the outcome is reported as “inactive”.
In the case of `CCCCCCC(O)CO` (stereo not given), the outcome is reported as “inactive”.
In the case of `CC(C)(O)c1ccc(C(C)(C)O)cc1`, the outcome is reported as “inactive”.
With `CC(C)(C)OC(=O)c1ccccc1C(=O)O` the outcome was “inactive”.
With `O=C1Nc2ccccc2C1=O` the outcome was “inactive”.
With `CC(C)CC(=O)N[C@H](C(=O)N[C@H](C(=O)N[C@@H](CC(C)C)[C@@H](O)CC(=O)N[C@@H](C)C(=O)N[C@@H](CC(C)C)[C@@H](O)CC(=O)O)C(C)C)C(C)C` (Isovaleryl-VV[Sta]A[Sta]-OH) the outcome was “inactive”.
In the case of `N#CC1(N)CCCCC1`, the outcome is reported as “inactive”.
In the case of `CCCCCCCC(=O)N(C)C`, the outcome is reported as “inactive”.
For `C=CCN1CCc2nc(N)sc2CC1`, the outcome was “inactive”.
With `O=C(O)CCC(=O)Nc1ccc(S(=O)(=O)Nc2nccs2)cc1` the fluorescence, % of fluorescent control was -0.0604% [at 18.6 µM].
For `O=C(CCBr)N1CCN(C(=O)CCBr)CC1`, the outcome was “inactive”.
With `N#Cc1ccccc1C#N` the outcome was “inactive”.
In the case of `NNC(=O)CCCCC(=O)NN`, the outcome is reported as “inactive”.
In the case of `C=CCn1cc[n+](C)c1`, the outcome is reported as “inactive”.
With `CC/C=C\CCCCCCCCCCOC(C)=O` the outcome was “inactive”.
With `CCCOc1ccc(C(=O)OCCN(CC)CC)cc1N` the outcome was “inactive”.
With `CC(C)(O)CCCC1=CCC(C=O)CC1` (stereo not given) the outcome was “inactive”.
For `CCNC(=O)C(C)OC(=O)Nc1ccccc1` (stereo not given), the outcome was “inactive”.
In the case of `CCCCCCCCCCCCCCCC/C=C/C1CC(=O)OC1=O` (stereo not given), the outcome is reported as “inactive”.
In the case of `CCCCNCC`, the outcome is reported as “inactive”.
In the case of `CCCCN1C(=O)c2ccccc2C1=O`, the outcome is reported as “inactive”.
For `C=CC(=O)OCC[N+](C)(C)C`, the outcome was “inactive”.
In the case of `O=C1CC2(CCCC2)CC(=O)N1CCNCC1COc2ccccc2O1` (stereo not given), the outcome is reported as “inactive”.
With `COC(=O)c1ccccc1Cl` the outcome was “inactive”.
In the case of `CCOC(=O)CC(C(C)=O)C(C)=O`, the outcome is reported as “inactive”.
For `Cc1ccc(O)c(C(=O)c2ccccc2)c1`, the outcome was “inactive”.
With `C[Si](C)(C)O[Si](O)(O)O` the outcome was “inactive”.
With `CCN(CC)CC` the outcome was “inactive”.
For `Cc1cc(N)no1`, the outcome was “inactive”.
With `CC(C)=CCC/C(C)=C\C#N` the outcome was “inactive”.
With `N=C(N)N` the outcome was “inactive”.
In the case of `CC(=O)SC[C@@H](C)C(=O)N1CCC[C@H]1C(=O)N[C@@H](Cc1ccccc1)C(=O)O`, the outcome is reported as “inactive”.
With `CCOC(=O)[C@H](CCc1ccccc1)N[C@H]1CS[C@H](c2cccs2)CN(CC(=O)O)C1=O` the outcome was “inactive”.
For `C[C@@H]1NC(=O)[C@@H](N)CNC(=O)[C@H](C2CCNC(N)=N2)NC(=O)/C(=C/NC(N)=O)NC(=O)[C@H](CNC(=O)C[C@@H](N)CCCN)NC1=O` (stereo not given in full), the outcome was “inactive”.
With `CN(C)CCc1c[nH]c2ccc(CS(=O)(=O)N3CCCC3)cc12` the outcome was “inactive”.
In the case of `CCCCCCCCC1CO1` (stereo not given), the outcome is reported as “inactive”.
For `CCc1ccc(CC)cc1`, the outcome was “inactive”.
For `O=C(O)CCCCCCCCCC(=O)O`, the outcome was “inactive”.
For `NNC(=O)OCc1ccccc1`, the outcome was “inactive”.
% is scaled to controls: 0 for no effect and ±100 for the full control effect.
